# An excerpt weighted towards active compounds, which were near 12% of everything screened.
# ROMK primary: modulators of human ROMK potassium channel. P48048. Tet-inducible ROMK, thallium flux fluorescence; actives lie on both sides. B-score at 10 µM. actives 2% (n = 130,000);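 active = signal ratio slope over the read window, or its plate-corrected B-score, at least 3 SD from the plate mean, either direction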;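 also: B-score of the F/F0 ratio slope over 7 to 12 s after thallium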
# Cl transport mod: modulates chloride dependent transport by human KCC2; KCC2 cells, thallium flux FluoZin-2 fluorescence; B-score of Tl+ flux slope (higher = more flux/activation; lower = inhibition) at 10 µM; actives 2.2% (n = 190,000);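 active = thallium flux slope and its plate-corrected score both differing from the plate sample mean at a set confidence after two filtering rounds, in either direction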;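 also: slope of fluorescence scaled to starting intensity during 10 to 20 s after thallium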
# Insulin prom inh: TRM-6 insulin promoter activity inhibition | TRM-6 cells (human fetal islet line), insulin promoter-eGFP reporter, imaging; reporter expression induced with tamoxifen | inhibition, % at 2 µM | actives 0.9% (n = 130,000);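 active = inhibition above the mean plus 3 SD, with well images judged a real hit on visual review, cut at about 60% in these data, passing the limit was not always enough; inconclusive = inhibition over the cutoff but images rejected on review; inactive = inhibition not above the cutoff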
# L major viab: Leishmania major promastigote growth inhibition; inhibition, % at 10 µM; Leishmania major promastigotes, resazurin fluorescence viability; actives 9% (n = 200,000); AID 1063; in the data active = inhibition above about 50%;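 also: promastigotes grown with compound for 44 hours at 28 °C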
# WT yeast gro inh: growth inhibition of WT yeast, mitochondrial fusion screen; inhibition, % at 10 µM; actives 2.1% (n = 190,000); mitochondrial fusion phenotypic screen, WT strain; in the data active = inhibition above about 58%; tested in S. cerevisiae
# Ins promoter up: MIN6 insulin promoter up-regulation. MIN6 insulin promoter-GFP reporter, high-content imaging; hits give high values. z-score at 5 µM. actives 0.3% (n = 190,000);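 active = z-score above 3 at 5 µM with at least 500 cells counted in the well; inconclusive = wells under 500 cells, flagged as cytotoxic or low count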
# ROMK retest: human ROMK channel modulation, retest confirmation; shares compounds with ROMK primary; ROMK thallium flux, fluorescence ratio; hits give low values; normalized thallium flux (F/F0 slope) at 10 µM; actives 54% (n = 3,000); AID 1917;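 active = Flux at 10 µM at least 3 SD below or above vehicle control mean in one or both replicates; inconclusive = no clear call, values can overlap the other calls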
# * = called active by the depositor; i = inactive; u = inconclusive; x = not tested or not shown.
SMILES,ROMK primary,Cl transport mod,Insulin prom inh,L major viab,WT yeast gro inh,Ins promoter up,ROMK retest
CC(=O)Nc1nnc(-c2ccco2)o1,0.46,0.08,x,-7,10,-0.01,x
Cc1ccc(-c2nnc(N3CCN(C(=O)CSc4ncn[nH]4)CC3)c3ccccc23)cc1,x,-1.9,62,4,7,x,x
Cc1ccc(C(=O)Nc2ccnc(-c3cccnc3)n2)cc1,4.6*,0.5,28,-4,2,0.15,0.11*
CCC1CCCCN1C(=O)COc1c(Br)cc(Br)c2cccnc12 (stereo not given),-4.1*,1.6,x,28,41,-1,0.059*
CC(=O)NN1C(=O)/C(=C\c2ccc(Br)o2)SC1=S,-4.1*,0.063,-64,44,-12,0.43,0.055*
O=C1CCC(/C=C/c2ccccc2)=NN1Cc1ccc(Cl)c(Cl)c1,-0.68,x,x,-7,38,-0.14,x
COc1ccccc1OCC(=O)N(Cc1nc(-c2ccccc2)no1)C1CCCCC1,x,-0.55,-35,10,61*,-1,0.079
Cc1ccccc1Nc1nc(N)nc(COC(=O)c2cccc(S(=O)(=O)NCc3ccccc3)c2)n1,-3.8*,-2.7,-31,43,-14,-0.26,0.047*
CCn1c(SC(C)C)nnc1-c1cc(-c2ccccc2)sc1N,-2.8*,-0.099,-50,32,51,-1.7,0.073
Cc1c(Br)c(=O)oc2c(Br)c(O)c(O)cc12,-1.4,0.67,-62,-5,5,0.4,x
CCC(=O)N(C)CCc1cc2c(c(OC)c1/C=N/Nc1ccc(C(=O)O)cc1)OCO2,0.44,0.46,x,x,x,0.58,x
Cc1cc(F)ccc1NC(=O)c1cccnc1,0.52,0.18,x,-2,-13,0.26,x
COc1ccc(-n2nnnc2SCC(=O)NCc2ccco2)cc1OC,x,0.1,x,-8,26,-1.1,0.077
c1ccc(N2CCN(c3nc4ccccc4[nH]3)CC2)nc1,-0.53,-0.73,u,-4,-17,0.75,x
CC(C)[C@@H]1CC[C@@H](C)C[C@H]1OC(=O)C[n+]1cc(-c2ccc(Cl)cc2)n2c1CCCCC2,x,-2.1,x,x,x,-4,0.035*
COCC1CCCN(Cc2nc(Cc3ccccc3)no2)C1 (stereo not given),0.57*,-0.28,x,2,-9,0.51,0.078
COc1cc(/C=C(\C#N)c2ccccn2)ccc1OCC(=O)Nc1cccc(C(F)(F)F)c1,0.18,0.38,-280,4,-24,-0.04,x
Cc1cc(C)cc(OCCNC(=O)C(C)N2C(=O)c3ccccc3C2=O)c1 (stereo not given),2.4*,-0.86,24,-2,-4,x,0.083
COc1ccccc1-n1cnc2cc(NCc3ccco3)ccc21,7.9*,-1.3,x,2,30,-1.7,0.088
CC1CCCCC1NC(=O)Cn1nnc2ccccc2c1=O (stereo not given),-0.59,0.02,x,1,-5,0.24,x
CCCCN(CCCC)C(=O)CSc1nnc2n(C)c(=O)c3c4c(sc3n12)CCCC4,-3.6*,0.31,24,39,-13,x,0.049*
O=C(NC1=NCCS1)C1CC(=O)N(c2ccccc2)C1 (stereo not given),-0.0094,0.52,x,-9,4,-1.8,x
COc1cc(CNc2ccc(N3CCN(C(C)=O)CC3)cc2)ccc1OCc1ccccc1,-0.098,0.7,x,-5,-11,-0.82,x
C#CC[N+](C)(C)CCCCCCCC,0.83,0.36,3,-2,-1,-0.61,x
CC1CCCN(c2nc3ccccc3nc2C(C#N)S(=O)(=O)c2cccs2)C1 (stereo not given),-4.5*,-1.4,24,-1,36,-0.23,0.059*
O=C(CNc1ccc2ccccc2c1)NNC1=NCCC1,0.89,-0.023,25,-2,17,-0.07,x
CN(C)c1ccc(CN2CCC(C(N)=O)CC2)cc1,0.82,0.051,35,-2,-4,0.27,x
Fc1ccc(N2CCN(c3ncnc4c3nnn4Cc3ccccc3Cl)CC2)cc1,-2.7*,0.6,38,0,53,x,0.066*
